These results are taken from ChEMBL document CHEMBL2218924, “A broad activity screen in support of a chemogenomic map for kinase signalling research and drug discovery” (Biochem J, 2013).

Test [1] deals with T1, CDK3/cyclin E (Homo sapiens) (UniProt P24864+O96020+Q00526). Particulars: at 1 µM.
For test [2], the target named is T1, CDK3/cyclin E (Homo sapiens). Particulars: at 10 µM.
The target in test [3] is T2, Cyclin-dependent kinase 5/CDK5 activator 1 (Homo sapiens) (UniProt Q00535+Q15078). Particulars: at 1 µM.
Target sequence in this assay (Q00535 whole entry): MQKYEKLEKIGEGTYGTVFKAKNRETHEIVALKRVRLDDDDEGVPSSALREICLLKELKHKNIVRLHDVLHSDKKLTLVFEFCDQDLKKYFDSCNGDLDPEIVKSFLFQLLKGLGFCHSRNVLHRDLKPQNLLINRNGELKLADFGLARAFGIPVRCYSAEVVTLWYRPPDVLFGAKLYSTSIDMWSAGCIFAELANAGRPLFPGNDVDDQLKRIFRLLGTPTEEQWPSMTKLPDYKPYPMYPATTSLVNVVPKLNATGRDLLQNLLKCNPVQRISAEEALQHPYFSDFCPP
Target sequence in this assay (Q15078 99-307 partner limits assumed): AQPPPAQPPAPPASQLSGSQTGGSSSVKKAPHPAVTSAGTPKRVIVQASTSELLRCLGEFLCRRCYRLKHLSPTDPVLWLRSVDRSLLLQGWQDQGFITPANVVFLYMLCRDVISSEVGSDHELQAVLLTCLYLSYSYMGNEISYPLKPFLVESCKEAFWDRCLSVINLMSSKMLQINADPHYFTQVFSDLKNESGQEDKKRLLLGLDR
Test [4] addresses T2, Cyclin-dependent kinase 5/CDK5 activator 1 (Homo sapiens). To be noted: at 10 µM.
The target is the same in test [5]. To be noted: at 1 µM. The source holds these as a separate data set.
For test [6] the target is unchanged. To be noted: at 10 µM. This is another data set of the same source.
Target sequence in this assay (Q00535 whole entry): as the sequence (Q00535 whole entry) above
Target sequence in this assay (Q15078 99-307 partner limits assumed): as the sequence (Q15078 99-307 partner limits assumed) above
Test [7] deals with T3, CDK6/cyclin D3 (Homo sapiens) (UniProt P30281+Q00534). To be noted: at 1 µM.
Test [8] addresses T3, CDK6/cyclin D3 (Homo sapiens). Particulars: at 10 µM.
Test [9] deals with T4, Cyclin-dependent kinase 7/ cyclin H (Homo sapiens) (UniProt P51946+P50613). Particulars: at 1 µM.
Test [10] has as its target T4, Cyclin-dependent kinase 7/ cyclin H (Homo sapiens). Particulars: at 10 µM.
Test [11] addresses T5, CDK9/cyclin T1 (Homo sapiens) (UniProt O60563+P50750). To be noted: at 1 µM.
For test [12], the target named is T5, CDK9/cyclin T1 (Homo sapiens). Particulars: at 10 µM.
The target of test [13] is T6, Serine/threonine-protein kinase Chk1 (Homo sapiens) (UniProt O14757).
T6 sequence (whole entry): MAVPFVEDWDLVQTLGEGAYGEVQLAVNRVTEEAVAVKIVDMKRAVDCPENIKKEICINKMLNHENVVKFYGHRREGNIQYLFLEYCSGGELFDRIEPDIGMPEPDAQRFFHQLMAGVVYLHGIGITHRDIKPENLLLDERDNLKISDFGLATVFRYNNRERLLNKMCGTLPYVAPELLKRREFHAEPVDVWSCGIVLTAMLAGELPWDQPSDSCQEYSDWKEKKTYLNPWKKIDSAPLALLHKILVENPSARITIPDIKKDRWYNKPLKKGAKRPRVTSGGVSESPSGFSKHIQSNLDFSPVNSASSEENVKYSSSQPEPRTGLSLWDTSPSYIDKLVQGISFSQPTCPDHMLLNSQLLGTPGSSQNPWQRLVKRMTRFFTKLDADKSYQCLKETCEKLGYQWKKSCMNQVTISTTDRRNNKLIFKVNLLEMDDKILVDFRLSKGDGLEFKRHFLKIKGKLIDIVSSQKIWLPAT
To be noted: at 1 µM.

The target of test [14] is T6, Serine/threonine-protein kinase Chk1 (Homo sapiens). Particulars: at 10 µM.
For test [15], the target named is Serine/threonine-protein kinase Chk2 (Homo sapiens) (UniProt O96017). Particulars: at 1 µM.
The target is the same in test [16]. To be noted: at 10 µM.
The target of test [17] is Casein kinase I isoform gamma-1 (Homo sapiens) (UniProt Q9HCP0). Particulars: at 1 µM.
For test [18] the target is unchanged. To be noted: at 10 µM.
Test [19] has as its target Casein kinase I isoform delta (Homo sapiens) (UniProt P48730). To be noted: at 1 µM.
The target is the same in test [20]. Particulars: at 10 µM.

T1 sequence (O96020 whole entry, looked up): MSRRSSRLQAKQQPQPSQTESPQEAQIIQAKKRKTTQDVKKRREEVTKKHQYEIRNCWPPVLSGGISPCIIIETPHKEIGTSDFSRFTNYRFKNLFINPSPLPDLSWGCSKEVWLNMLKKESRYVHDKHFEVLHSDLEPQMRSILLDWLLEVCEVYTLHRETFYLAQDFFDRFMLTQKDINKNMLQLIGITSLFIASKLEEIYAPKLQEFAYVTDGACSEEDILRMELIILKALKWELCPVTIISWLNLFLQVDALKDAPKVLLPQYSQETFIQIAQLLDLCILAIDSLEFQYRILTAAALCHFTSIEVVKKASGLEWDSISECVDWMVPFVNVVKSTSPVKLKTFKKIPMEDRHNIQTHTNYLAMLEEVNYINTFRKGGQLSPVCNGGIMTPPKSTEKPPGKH
T1 sequence (P24864 whole entry, looked up): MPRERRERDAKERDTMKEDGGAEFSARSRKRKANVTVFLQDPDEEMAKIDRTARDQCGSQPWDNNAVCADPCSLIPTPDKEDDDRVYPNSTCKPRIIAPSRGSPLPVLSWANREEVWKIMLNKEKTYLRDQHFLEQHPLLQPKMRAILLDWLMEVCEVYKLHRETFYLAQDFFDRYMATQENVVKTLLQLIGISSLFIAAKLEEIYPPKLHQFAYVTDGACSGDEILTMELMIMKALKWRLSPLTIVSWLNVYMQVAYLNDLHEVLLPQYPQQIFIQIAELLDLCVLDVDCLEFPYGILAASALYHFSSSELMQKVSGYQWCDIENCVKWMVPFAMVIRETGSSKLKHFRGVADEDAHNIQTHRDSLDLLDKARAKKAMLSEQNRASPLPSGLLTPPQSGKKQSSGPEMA
T1 sequence (Q00526 whole entry, looked up): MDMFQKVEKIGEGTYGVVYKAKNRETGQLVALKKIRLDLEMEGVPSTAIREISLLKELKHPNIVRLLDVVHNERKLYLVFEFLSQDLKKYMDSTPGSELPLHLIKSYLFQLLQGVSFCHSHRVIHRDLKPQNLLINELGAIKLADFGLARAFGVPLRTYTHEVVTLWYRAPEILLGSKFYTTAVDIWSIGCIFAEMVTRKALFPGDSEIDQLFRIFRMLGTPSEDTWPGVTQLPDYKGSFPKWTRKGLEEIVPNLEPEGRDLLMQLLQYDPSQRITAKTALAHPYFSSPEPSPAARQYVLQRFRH
Sequence of Casein kinase I isoform delta (Homo sapiens) (P48730 whole entry, looked up, canonical isoform): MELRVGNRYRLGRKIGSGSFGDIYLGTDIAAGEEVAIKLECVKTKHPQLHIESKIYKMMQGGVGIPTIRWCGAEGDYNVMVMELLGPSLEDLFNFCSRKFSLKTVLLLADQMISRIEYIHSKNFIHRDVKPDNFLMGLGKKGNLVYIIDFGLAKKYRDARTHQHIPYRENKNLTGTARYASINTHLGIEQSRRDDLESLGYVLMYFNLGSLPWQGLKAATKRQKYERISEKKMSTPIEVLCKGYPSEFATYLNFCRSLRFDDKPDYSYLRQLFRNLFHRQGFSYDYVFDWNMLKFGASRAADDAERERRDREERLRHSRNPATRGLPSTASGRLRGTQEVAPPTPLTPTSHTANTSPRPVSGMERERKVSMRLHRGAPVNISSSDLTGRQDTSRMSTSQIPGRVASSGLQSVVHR
Sequence of Serine/threonine-protein kinase Chk2 (Homo sapiens) (O96017 whole entry): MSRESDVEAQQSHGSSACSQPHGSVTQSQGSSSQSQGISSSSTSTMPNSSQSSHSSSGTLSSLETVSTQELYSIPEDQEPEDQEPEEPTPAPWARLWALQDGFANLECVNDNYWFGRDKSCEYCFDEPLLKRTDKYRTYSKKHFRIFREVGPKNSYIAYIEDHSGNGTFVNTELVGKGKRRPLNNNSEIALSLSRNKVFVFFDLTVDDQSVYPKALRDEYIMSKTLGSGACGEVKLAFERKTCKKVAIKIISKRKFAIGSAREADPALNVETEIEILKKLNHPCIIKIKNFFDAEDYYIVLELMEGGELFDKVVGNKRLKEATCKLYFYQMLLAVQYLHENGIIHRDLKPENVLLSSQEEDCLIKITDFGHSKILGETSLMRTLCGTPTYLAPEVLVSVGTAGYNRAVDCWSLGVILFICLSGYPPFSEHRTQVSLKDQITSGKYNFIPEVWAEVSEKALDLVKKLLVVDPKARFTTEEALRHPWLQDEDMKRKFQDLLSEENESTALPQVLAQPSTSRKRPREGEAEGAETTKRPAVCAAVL
Sequence of Casein kinase I isoform gamma-1 (Homo sapiens) (Q9HCP0 whole entry, looked up, canonical isoform): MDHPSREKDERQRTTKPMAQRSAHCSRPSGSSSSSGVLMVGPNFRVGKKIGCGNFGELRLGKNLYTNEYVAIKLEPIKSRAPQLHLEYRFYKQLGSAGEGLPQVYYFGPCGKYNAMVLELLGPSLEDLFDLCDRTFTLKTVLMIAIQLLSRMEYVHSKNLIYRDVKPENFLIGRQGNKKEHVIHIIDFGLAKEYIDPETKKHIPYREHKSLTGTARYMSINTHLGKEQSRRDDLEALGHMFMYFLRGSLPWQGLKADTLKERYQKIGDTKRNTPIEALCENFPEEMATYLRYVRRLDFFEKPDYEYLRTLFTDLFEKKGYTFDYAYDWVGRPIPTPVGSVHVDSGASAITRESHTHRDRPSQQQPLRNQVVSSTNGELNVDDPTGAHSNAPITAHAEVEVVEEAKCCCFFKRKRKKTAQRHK

On to `CC(=O)O/N=C1\C(=C2\C(=O)Nc3cc(Br)ccc32)Nc2ccccc21`, for which the residual activity is 12% in [1]; 2% in [2]; 35% in [3]; 10% in test [4]; 60% in test [5]; 9% in test [6]. Moreover, the residual activity in test [7] was 91%; in [8] it was 54%; in test [9] it was 78%; in test [10], 45%; in [11] it was 63%; in [12], 51%. The residual activity in [13] was found to be 95%; in [14] it was 65%; in [15] it was 71%; in test [16], 26%; in [17], 99%; in test [18], 82%. Moreover, the residual activity in test [19] amounted to 78%; in [20], 48%.
Take `O=C(Nc1cccc(Nc2nccc(Nc3cccc(C(F)(F)F)c3)n2)c1)C1CC1`: the residual activity in test [1] came out at 98%; in test [2], 72%; in test [3] it was 94%; in test [4], 98%; in test [5], 107%; in test [6], 98%. Also, the residual activity in [7] was found to be 102%; in test [8], 39%; in test [9], 92%; in [10], 86%; in test [11], 89%; in test [12] it was 79%. Also, the residual activity in [13] was 72%; in [14], 77%; in test [15], 81%; in test [16] it was 48%; in test [17] it was 93%; in test [18], 94%. The residual activity amounted to 82% in test [19] and 78% in test [20].
On to `COc1ccc(S(=O)(=O)N(CCO)c2ccccc2CN(C)C/C=C/c2ccc(Cl)cc2)cc1`, for which the residual activity in test [1] was determined as 92%; in test [2], 80%; in [3] it was 91%; in [4], 84%; in test [5], 90%; in test [6], 97%. Moreover, the residual activity in test [7] is 97%; in test [8], 86%; in test [9] it was 102%; in test [10] it was 88%; in test [11], 87%; in test [12] it was 113%. In addition, the residual activity in [13] was 92%; in [14] it was 89%; in [15], 103%; in test [16], 73%; in test [17], 103%; in test [18], 75%. Also, the values for the residual activity in [19] and in test [20] were 87% and 66%, respectively.
As for `Cc1ccc(NC2=CC(=O)c3sc(C)nc3C2=O)cc1`, the residual activity stood at 92% in test [1]; 95% in [2]; 102% in test [3]; 97% in test [4]; 107% in test [5]; 87% in [6]. The residual activity in test [7] was 91%; in test [8], 85%; in test [9] it was 97%; in test [10], 85%; in test [11], 104%; in test [12], 106%. The residual activity in test [13] amounted to 96%; in [14], 87%; in test [15], 96%; in test [16] it was 82%; in [17], 97%; in test [18] it was 88%. In addition, the residual activity was 96% in test [19] and 88% in [20].
Take `O=C(Nc1cccc(Nc2cc(Nc3cccc(C(F)(F)F)c3)ncn2)c1)C1CC1`: the residual activity was determined as 100% in [1]; 77% in [2]; 89% in test [3]; 63% in [4]; 101% in test [5]; 57% in test [6]. For the same molecule, the residual activity in test [7] stood at 94%; in test [8], 69%; in [9], 88%; in test [10], 80%; in test [11], 85%; in test [12], 62%. For the same molecule, the residual activity in test [13] stood at 89%; in test [14], 86%; in [15], 97%; in [16], 74%; in [17], 85%; in test [18], 66%. The residual activity in [19] is 85%; in test [20], 54%.
Take `Cc1nc(-c2ccccc2)c(-c2ccncc2)o1`: the residual activity in test [1] was 92%; in test [2] it was 91%; in test [3], 96%; in test [4] it was 94%; in test [5], 129%; in [6] it was 93%. Besides, the residual activity turned out to be 110% in [7]; 86% in test [8]; 105% in test [9]; 96% in [10]; 111% in [11]; 98% in test [12]. In addition, the residual activity in test [13] was 102%; in test [14] it was 98%; in test [15], 91%; in [16], 72%; in test [17], 111%; in [18] it was 82%. The residual activity in test [19] is 44%; in [20], 8%.
`c1ccc(-c2n[nH]c3c2oc2ccccc23)cc1`: the residual activity was 98% in [1]; 41% in test [2]; 67% in test [3]; 27% in [4]; 77% in test [5]; 31% in [6]. The residual activity worked out at 75% in test [7]; 30% in test [8]; 84% in [9]; 91% in test [10]; 88% in [11]; 78% in test [12]. Also, the residual activity in test [13] was 86%; in test [14], 89%; in test [15], 85%; in test [16] it was 57%; in test [17], 87%; in [18] it was 73%. The residual activity in test [19] turned out to be 75%; in test [20] it was 33%.
